Tests used:
[1] = target: T1, Ephrin type-A receptor 3 (Homo sapiens) (UniProt P29320); details: at 10 µM
T1 sequence (whole entry): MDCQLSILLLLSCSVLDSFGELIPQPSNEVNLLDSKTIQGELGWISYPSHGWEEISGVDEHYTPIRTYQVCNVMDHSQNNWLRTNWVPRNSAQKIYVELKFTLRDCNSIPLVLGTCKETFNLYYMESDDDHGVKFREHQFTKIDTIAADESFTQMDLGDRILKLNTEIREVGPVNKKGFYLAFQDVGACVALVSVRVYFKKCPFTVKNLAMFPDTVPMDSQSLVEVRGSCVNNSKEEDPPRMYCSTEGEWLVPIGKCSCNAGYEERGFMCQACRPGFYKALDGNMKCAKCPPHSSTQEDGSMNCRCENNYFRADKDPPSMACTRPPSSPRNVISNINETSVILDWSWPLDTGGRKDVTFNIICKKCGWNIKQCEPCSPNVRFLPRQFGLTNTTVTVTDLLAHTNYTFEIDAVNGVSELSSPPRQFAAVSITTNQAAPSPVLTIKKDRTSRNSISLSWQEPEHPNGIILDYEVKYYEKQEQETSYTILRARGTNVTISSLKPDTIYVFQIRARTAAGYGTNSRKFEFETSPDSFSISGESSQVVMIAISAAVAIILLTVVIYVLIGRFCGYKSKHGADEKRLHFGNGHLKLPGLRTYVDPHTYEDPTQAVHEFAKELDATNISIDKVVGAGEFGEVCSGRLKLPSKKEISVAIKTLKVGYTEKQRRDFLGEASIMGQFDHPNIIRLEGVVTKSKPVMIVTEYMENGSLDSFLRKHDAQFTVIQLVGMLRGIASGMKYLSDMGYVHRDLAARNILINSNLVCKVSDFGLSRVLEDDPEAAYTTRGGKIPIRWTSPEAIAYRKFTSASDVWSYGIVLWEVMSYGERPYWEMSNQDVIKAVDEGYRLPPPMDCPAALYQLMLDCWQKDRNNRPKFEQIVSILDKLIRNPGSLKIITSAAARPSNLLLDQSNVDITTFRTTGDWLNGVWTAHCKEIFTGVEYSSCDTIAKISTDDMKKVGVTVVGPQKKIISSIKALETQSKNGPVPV

[2] = target: Ephrin type-A receptor 4 (Homo sapiens) (UniProt P54764); details: at 1 µM
Sequence of Ephrin type-A receptor 4 (Homo sapiens) (P54764 whole entry): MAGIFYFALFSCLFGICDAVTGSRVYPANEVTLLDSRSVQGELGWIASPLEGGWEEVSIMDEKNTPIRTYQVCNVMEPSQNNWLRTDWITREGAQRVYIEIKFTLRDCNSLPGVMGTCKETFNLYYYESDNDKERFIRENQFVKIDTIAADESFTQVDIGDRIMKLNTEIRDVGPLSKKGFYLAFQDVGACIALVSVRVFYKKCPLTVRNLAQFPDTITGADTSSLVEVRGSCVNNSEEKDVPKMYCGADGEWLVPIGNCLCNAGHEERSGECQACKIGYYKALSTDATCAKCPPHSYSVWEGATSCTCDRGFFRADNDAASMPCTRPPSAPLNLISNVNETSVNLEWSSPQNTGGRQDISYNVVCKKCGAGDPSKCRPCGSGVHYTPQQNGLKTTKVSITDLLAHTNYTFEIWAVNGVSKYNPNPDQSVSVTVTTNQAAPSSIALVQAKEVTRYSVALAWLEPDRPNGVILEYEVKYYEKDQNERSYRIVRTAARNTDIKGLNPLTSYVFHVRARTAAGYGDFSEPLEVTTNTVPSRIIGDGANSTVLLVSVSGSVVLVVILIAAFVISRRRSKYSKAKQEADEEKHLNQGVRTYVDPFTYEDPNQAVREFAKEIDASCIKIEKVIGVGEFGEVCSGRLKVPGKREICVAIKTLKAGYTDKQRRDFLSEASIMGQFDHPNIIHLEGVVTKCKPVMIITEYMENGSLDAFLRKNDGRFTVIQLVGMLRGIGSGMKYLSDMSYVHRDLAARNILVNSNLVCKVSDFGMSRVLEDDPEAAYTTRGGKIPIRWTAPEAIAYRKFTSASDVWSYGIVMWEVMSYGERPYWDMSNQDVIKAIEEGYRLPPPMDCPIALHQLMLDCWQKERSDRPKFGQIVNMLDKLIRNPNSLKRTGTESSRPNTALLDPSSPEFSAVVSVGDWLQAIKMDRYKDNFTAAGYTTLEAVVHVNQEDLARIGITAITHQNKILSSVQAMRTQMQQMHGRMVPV

[3] = target: Ephrin type-A receptor 4 (Homo sapiens) (UniProt P54764); details: at 10 µM
[4] = target: Ephrin type-A receptor 5 (Homo sapiens) (UniProt P54756); details: at 1 µM
Sequence of Ephrin type-A receptor 5 (Homo sapiens) (P54756 whole entry): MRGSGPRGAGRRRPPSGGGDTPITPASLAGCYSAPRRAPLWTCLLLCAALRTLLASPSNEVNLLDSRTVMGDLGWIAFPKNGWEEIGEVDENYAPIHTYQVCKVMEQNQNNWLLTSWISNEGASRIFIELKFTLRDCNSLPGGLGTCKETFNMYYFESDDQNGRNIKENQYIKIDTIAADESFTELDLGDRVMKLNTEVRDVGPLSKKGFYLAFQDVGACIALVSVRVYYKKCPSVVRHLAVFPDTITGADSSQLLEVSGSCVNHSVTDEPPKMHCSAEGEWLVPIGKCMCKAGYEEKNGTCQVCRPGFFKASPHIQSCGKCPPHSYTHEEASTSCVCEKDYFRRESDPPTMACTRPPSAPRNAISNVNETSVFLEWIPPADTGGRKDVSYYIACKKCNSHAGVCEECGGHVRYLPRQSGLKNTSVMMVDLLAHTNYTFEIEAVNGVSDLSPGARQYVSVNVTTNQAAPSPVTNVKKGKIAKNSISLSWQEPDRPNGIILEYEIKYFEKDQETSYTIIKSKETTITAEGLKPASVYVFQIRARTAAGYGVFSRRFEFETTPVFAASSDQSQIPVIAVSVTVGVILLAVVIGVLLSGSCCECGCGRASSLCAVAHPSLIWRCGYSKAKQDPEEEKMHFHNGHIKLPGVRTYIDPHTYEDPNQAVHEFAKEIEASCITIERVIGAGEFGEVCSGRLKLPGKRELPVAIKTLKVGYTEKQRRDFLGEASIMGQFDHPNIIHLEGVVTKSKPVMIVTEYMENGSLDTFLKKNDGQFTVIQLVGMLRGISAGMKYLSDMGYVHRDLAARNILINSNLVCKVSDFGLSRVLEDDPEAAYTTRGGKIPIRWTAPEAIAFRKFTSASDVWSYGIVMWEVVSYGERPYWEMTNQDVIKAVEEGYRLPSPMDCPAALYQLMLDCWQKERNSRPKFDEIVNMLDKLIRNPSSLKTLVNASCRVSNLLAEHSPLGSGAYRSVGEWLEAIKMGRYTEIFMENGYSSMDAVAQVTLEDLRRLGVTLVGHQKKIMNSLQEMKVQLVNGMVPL

[5] = target: Ephrin type-A receptor 5 (Homo sapiens) (UniProt P54756); details: at 10 µM
[6] = target: Ephrin type-A receptor 7 (Homo sapiens) (UniProt Q15375); details: at 1 µM
Sequence of Ephrin type-A receptor 7 (Homo sapiens) (Q15375 28-998 limits assumed): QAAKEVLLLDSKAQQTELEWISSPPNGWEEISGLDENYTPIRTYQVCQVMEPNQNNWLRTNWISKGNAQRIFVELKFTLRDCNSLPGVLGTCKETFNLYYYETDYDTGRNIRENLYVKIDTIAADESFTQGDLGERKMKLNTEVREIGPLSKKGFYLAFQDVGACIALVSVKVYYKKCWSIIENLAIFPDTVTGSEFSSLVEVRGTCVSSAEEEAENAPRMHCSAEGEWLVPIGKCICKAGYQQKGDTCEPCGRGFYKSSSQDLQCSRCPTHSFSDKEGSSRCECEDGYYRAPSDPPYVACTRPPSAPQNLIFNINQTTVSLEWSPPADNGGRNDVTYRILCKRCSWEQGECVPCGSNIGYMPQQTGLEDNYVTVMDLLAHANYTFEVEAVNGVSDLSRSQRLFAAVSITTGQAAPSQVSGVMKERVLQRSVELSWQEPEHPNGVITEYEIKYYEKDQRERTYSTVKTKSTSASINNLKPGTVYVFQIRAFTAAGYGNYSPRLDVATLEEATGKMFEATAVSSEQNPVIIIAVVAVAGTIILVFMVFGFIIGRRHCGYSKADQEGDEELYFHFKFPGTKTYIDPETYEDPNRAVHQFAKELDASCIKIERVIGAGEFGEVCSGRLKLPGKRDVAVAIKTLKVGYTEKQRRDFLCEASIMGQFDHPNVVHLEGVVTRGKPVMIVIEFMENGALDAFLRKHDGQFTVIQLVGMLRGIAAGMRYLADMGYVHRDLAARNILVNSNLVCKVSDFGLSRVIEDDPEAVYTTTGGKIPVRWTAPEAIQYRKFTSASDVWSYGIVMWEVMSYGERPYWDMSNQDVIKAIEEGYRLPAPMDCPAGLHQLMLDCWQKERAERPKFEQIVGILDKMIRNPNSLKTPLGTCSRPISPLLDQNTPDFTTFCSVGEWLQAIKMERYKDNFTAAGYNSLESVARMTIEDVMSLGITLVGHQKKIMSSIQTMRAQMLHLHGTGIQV

[7] = target: Ephrin type-A receptor 7 (Homo sapiens) (UniProt Q15375); details: at 10 µM
[8] = target: T2, Ephrin type-A receptor 8 (Homo sapiens) (UniProt P29322); details: at 1 µM
T2 sequence (whole entry): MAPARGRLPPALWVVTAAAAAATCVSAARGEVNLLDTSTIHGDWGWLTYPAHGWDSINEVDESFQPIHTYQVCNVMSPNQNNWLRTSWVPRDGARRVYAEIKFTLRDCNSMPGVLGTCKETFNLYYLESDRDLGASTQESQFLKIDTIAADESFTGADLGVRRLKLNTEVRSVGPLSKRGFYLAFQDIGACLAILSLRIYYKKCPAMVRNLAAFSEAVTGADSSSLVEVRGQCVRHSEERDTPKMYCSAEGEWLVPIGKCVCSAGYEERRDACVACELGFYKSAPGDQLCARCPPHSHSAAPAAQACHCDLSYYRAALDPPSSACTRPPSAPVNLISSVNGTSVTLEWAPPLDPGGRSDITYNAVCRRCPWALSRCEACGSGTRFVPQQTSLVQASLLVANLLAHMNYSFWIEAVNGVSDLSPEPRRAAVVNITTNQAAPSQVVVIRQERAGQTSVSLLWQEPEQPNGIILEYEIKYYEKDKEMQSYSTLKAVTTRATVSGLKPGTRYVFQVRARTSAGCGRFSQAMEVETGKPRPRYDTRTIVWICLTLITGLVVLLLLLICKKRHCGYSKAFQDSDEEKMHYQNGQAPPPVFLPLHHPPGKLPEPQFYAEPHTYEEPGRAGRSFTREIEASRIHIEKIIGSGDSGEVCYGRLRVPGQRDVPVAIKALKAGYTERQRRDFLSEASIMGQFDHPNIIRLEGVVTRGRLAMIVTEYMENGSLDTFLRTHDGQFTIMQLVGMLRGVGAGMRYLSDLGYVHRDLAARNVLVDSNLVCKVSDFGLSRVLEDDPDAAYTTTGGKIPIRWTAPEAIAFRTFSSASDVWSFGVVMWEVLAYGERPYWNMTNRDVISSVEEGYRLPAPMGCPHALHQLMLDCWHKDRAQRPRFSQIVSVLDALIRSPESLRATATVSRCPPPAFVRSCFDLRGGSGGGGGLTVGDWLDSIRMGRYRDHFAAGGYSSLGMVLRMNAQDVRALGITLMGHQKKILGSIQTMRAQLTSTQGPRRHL

[9] = target: T2, Ephrin type-A receptor 8 (Homo sapiens); details: at 10 µM
[10] = target: T3, Ephrin type-B receptor 1 (Homo sapiens) (UniProt P54762); details: at 1 µM
T3 sequence (whole entry): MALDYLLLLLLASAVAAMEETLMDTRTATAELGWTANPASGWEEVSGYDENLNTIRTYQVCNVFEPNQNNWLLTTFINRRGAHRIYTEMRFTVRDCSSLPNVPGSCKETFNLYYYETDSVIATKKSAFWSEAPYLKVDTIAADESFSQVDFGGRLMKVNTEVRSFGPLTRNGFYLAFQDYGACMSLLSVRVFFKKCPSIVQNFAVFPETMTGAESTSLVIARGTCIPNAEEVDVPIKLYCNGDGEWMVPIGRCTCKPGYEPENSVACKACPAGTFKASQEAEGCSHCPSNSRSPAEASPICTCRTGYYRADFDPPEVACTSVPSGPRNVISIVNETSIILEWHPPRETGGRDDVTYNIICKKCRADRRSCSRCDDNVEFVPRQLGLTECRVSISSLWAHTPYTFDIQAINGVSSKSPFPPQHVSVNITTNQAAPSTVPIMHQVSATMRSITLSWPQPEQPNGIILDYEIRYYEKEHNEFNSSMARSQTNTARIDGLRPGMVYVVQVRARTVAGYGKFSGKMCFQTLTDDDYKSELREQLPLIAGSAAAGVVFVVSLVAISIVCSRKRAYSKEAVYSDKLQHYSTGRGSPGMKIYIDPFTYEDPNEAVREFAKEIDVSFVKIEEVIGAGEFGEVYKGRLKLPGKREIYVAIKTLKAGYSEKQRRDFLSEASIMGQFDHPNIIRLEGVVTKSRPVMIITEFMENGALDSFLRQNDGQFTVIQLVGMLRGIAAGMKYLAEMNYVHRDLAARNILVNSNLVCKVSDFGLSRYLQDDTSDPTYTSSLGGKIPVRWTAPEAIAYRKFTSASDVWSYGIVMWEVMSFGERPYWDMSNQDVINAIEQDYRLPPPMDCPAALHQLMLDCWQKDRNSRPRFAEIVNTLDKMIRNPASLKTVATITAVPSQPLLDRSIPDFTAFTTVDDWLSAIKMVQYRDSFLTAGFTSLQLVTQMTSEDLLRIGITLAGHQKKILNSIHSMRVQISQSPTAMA

[11] = target: T3, Ephrin type-B receptor 1 (Homo sapiens); details: at 10 µM
[12] = target: T4, Ephrin type-B receptor 2 (Homo sapiens) (UniProt P29323); details: at 1 µM
T4 sequence (whole entry): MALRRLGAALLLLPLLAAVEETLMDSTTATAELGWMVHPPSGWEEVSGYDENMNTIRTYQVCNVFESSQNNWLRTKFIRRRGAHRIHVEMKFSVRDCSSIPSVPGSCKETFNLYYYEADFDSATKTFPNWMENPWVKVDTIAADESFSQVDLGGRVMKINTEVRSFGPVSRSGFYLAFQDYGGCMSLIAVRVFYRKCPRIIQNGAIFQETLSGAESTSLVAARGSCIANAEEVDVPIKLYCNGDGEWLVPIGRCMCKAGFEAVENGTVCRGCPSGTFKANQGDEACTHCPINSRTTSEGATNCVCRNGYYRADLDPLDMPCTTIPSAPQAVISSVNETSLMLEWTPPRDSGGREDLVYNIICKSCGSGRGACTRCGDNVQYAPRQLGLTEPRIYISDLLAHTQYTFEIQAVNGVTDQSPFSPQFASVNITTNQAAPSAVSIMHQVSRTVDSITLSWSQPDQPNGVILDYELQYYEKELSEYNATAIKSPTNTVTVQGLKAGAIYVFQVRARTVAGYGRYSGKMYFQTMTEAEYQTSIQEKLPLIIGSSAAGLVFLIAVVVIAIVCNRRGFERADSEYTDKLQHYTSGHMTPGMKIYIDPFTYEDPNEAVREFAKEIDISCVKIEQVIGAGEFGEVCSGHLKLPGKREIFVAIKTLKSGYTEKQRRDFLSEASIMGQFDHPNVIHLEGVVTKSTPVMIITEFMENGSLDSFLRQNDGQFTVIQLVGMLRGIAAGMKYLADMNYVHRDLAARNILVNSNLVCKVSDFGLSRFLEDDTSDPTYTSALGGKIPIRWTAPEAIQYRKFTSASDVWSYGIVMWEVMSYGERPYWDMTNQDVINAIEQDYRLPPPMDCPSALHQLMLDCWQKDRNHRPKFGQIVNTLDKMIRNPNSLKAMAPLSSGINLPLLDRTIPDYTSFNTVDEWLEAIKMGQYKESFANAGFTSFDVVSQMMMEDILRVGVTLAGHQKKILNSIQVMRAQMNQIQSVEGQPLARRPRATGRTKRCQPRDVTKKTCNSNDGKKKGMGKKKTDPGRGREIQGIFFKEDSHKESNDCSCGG

[13] = target: T4, Ephrin type-B receptor 2 (Homo sapiens); details: at 10 µM
[14] = target: Receptor tyrosine-protein kinase erbB-4 (Homo sapiens) (UniProt Q15303); details: at 10 µM
[15] = target: Focal adhesion kinase 1 (Homo sapiens) (UniProt Q05397); details: at 1 µM
Sequence of Focal adhesion kinase 1 (Homo sapiens) (Q05397 2-1052 limits assumed): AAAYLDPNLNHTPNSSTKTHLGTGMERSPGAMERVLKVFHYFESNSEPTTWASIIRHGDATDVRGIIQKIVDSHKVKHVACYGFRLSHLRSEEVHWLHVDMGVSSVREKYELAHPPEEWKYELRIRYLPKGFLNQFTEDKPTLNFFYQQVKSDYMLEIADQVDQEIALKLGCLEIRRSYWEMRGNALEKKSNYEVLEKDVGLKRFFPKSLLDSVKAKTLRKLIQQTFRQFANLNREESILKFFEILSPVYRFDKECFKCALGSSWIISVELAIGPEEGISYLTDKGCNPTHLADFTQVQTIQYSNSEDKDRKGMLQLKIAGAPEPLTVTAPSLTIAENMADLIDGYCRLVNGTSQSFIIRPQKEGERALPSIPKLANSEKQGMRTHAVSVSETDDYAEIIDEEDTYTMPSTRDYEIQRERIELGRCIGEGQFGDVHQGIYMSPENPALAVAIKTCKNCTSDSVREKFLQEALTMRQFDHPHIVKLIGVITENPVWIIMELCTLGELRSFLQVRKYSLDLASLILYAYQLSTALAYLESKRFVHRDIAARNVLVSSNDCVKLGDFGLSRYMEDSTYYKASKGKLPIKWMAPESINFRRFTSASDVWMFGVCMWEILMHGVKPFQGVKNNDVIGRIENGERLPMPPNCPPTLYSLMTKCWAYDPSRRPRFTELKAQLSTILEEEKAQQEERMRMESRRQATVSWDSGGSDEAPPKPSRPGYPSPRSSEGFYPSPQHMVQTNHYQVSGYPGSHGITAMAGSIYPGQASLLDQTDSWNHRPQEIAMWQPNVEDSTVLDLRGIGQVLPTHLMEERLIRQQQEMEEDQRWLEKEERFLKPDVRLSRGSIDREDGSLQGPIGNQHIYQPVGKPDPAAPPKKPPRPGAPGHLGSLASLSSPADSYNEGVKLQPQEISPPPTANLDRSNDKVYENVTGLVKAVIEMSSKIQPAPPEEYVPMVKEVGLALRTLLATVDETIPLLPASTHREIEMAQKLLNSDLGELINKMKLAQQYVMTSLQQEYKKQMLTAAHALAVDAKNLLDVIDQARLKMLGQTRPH

[16] = target: T5, Ephrin type-B receptor 3 (Homo sapiens) (UniProt P54753); details: at 1 µM
T5 sequence (whole entry): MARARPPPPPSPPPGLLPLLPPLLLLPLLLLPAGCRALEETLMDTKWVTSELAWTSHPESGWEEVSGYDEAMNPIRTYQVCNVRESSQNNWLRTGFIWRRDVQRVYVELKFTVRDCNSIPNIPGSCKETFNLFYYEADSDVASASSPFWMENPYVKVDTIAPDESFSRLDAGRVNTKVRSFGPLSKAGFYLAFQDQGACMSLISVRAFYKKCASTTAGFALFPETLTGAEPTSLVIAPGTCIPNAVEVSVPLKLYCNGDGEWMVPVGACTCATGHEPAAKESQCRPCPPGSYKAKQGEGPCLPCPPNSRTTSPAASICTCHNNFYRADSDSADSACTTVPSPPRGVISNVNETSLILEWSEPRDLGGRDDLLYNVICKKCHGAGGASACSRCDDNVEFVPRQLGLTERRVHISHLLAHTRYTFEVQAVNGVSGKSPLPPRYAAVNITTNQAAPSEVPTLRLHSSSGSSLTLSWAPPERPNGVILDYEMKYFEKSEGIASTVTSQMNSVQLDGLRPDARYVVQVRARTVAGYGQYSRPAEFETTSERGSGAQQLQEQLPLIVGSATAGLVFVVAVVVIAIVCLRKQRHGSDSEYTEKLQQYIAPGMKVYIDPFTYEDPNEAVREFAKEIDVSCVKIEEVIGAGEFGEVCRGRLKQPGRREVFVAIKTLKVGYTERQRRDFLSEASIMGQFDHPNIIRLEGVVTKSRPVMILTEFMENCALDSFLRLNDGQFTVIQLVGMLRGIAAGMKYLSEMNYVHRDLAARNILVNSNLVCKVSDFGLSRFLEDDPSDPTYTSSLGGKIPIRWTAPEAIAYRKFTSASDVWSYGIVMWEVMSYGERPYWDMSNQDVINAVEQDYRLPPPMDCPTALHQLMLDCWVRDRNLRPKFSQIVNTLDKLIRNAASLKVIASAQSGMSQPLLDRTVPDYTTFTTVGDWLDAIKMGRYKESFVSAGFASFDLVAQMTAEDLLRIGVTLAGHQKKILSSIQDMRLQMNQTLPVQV

[17] = target: T5, Ephrin type-B receptor 3 (Homo sapiens); details: at 10 µM

Structure (SMILES) | residual activity [1] [%] | residual activity [2] [%] | residual activity [3] [%] | residual activity [4] [%] | residual activity [5] [%] | residual activity [6] [%] | residual activity [7] [%] | residual activity [8] [%] | residual activity [9] [%] | residual activity [10] [%] | residual activity [11] [%] | residual activity [12] [%] | residual activity [13] [%] | residual activity [14] [%] | residual activity [15] [%] | residual activity [16] | residual activity [17] [%]
COc1cc2nccc(Oc3ccc(NC(=O)Nc4cc(C)on4)c(Cl)c3)c2cc1OC | 0 | 26 | 3 | 2 | 7 | 6 | 1 | 1 | 1 | 1 | -1 | -2 | -1 | 75 | 96 |  | 
Cn1c2ccccc2c2c3c(c4c5ccccc5n(CCC#N)c4c21)CNC3=O | 50 |  |  |  |  | 43 | 39 |  |  | 63 | 63 | 116 | 111 |  | 33 | 105% (inactive) | 118

From ChEMBL document CHEMBL2218924, “A broad activity screen in support of a chemogenomic map for kinase signalling research and drug discovery” (Biochem J, 2013)
